CHX counter: Cycloheximide Counterscreen for Small Molecule Inhibitors of Shiga Toxin; cell reporter, cycloheximide protein synthesis inhibition counterscreen; actives 12% (n = 300,000); max response, %; in the data active = max response mostly above about 13%, no sharp cut-off; inactive = mostly below about 14%; also: read at 38.3 µM for the half of the compounds with a filed dose
NS1 function inh: qHTS Assay for Inhibitors of Influenza NS1 Protein Function; Potency, µM (highest dose often 46.1 µM); actives 0.4% (n = 270,000); AID 2326, 2010; also: actives are rising curves; nearly all actives have a fitted effect of over 50% in size
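Growth recovery, yeast-based: influenza A NS1 expressed in S. cerevisiae causes slow growth, and suppressors are detected by OD600. The parent strain without NS1 is used as positive control.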
SARS PLP yeast: qHTS of Yeast-based Assay for SARS-CoV PLP; Potency, µM (doses to about 32.9 µM), usual class: activators; actives 0.19% (n = 330,000); AID 485353, 2010; S. cerevisiae expressing SARS-CoV PLpro, growth rescue; also: nearly all actives have a fitted effect of over 55% in size
Shiga toxin inh: A qHTS for Small Molecule Inhibitors of Shiga Toxin; Vero cells, Shiga toxin protein synthesis inhibition reporter; inhibition, % at 38.7 µM; actives 9.2% (n = 290,000); in the data active = inhibition mostly above about 28%, no sharp cut-off; inactive = mostly below about 43%
Each line names hits and unclear results; the compound was inactive in the other large screens; ! = not confirmed by another sample. Rows were chosen to be rich in hits. Some 12% of all compounds tested hit in one or more screens of this group. Unless noted, calls follow the shape of the full dose curve.

Cc1ncc(CO)c(CNc2ccc(-c3nc4ccccc4[nH]3)cc2)c1O	CHX counter 16
N#C/C(=C\c1ccc(OCCN2CCOCC2)cc1)C(=O)Nc1ccc(S(N)(=O)=O)cc1	none
COc1ccc(C(=O)N/N=C\c2ccoc2)cc1	none
Cc1nc2ccc([N+](=O)[O-])cc2c(=O)n1Cc1ccc(Br)cc1	none
O=[N+]([O-])c1cccc(/C=N/NC2=NCCCCC2)c1	CHX counter 36, Shiga toxin inh 62
Cc1nnc(SC(C)C#N)n1-c1ccccc1 (stereo not drawn)	none
c1cnc2ccc(-c3ccc4ncccc4c3)cc2c1	CHX counter 27 (no result: Shiga toxin inh)
Cc1cccc(NC(=O)COc2ccc3c(c2)CCC3)n1	none (no result: CHX counter, NS1 function inh, Shiga toxin inh)
CC(=O)c1cccc(NC(=O)N2CCC(c3ccc(C)cc3)C2)c1 (stereo not drawn)	Shiga toxin inh 48.6 (no result: NS1 function inh)
COCCn1c(=S)[nH]c2sc3c(c2c1=O)CCC(C)C3 (stereo not drawn)	none
C#CCNC(=O)C1=C[C@H](C2CCCCC2)C[C@H](OCCCCO)O1	none
O=C(N/N=C/c1ccc2c(c1)OCO2)c1ccc(NC(=O)c2ccccc2Cl)cc1	none
CN(C)c1ccc(/C=N/NC(=O)c2ccccc2O)o1	CHX counter 20, SARS PLP yeast inconclusive, Shiga toxin inh 131 (no result: NS1 function inh)
O=C(Nc1ccc(N2CCN(C(=O)c3ccco3)CC2)cc1)c1ccc(F)cc1	none
COC(=O)c1ccccc1S(=O)(=O)N1CCC(C(=O)OCC(=O)c2ccccc2OC)CC1	none (no result: CHX counter, NS1 function inh, Shiga toxin inh)
CC(C)(C)Cc1nnc(NC(=O)CCc2ccccc2)s1	CHX counter 13
O=C(O)c1cccc(Cn2c(Cl)c(/C=N/NC(=O)c3ccccc3O)sc2=O)c1	CHX counter 17
COCCN1Cc2cc3cc(C)ccc3nc2SC1=Nc1ccc(OC)cc1	CHX counter 15, Shiga toxin inh 64
CC(C)(C)c1ccc(COn2ccnc2)cc1	none
NC(=O)[C@@H]1CCCN1C(=O)c1cc(COc2ccc3c(c2)CCCC3)on1	CHX counter 36, Shiga toxin inh 34
S=c1nc(Cc2ccc(Cl)cc2)[nH]c2ccccc12	CHX counter 13 (no result: NS1 function inh)
O=C(COC(=O)C1=COCCO1)Nc1ccc(F)cc1	none (no result: CHX counter, NS1 function inh, Shiga toxin inh)
S=C(Nc1ccc(-c2nc3ccccc3[nH]2)cc1)Nc1cccnc1	CHX counter 61, Shiga toxin inh 66
Cc1ccc(-n2[nH]c(C)c(/C=N/NC(=O)c3ccc(O)cc3O)c2=O)cc1	CHX counter 25.1, Shiga toxin inh 73.5
CN1CCc2c(sc3c2C(=O)NC(c2cccc(OC(=O)c4cccs4)c2)N3)C1 (stereo not drawn)	CHX counter 44.8, Shiga toxin inh 70.3
O=C(COC(=O)c1cccc(Br)c1)NCCc1ccc(F)cc1	none
COc1ccc(NC(=O)CSc2nnc(COc3ccccc3)n2Cc2ccco2)cc1OC	none
CCOC(=O)c1ccc(NC(=O)NCc2c(C)nn(CC)c2C)cc1	none (no result: NS1 function inh)
O=C(Oc1ccccc1)c1cc2ccccc2o1	none
Cc1ccc(-c2cc(=O)c3ccccc3[nH]2)cc1	CHX counter 29, Shiga toxin inh 112
O=C(CC1CCCCC1)NCc1ccccc1Cl	CHX counter 38
O=C(COc1ccc(-c2nnco2)cc1)NCc1ccccc1Cl	none
O=C(Nc1cccc(C(F)(F)F)c1)OC1CN2CCC1CC2 (stereo not drawn)	none
Cc1ccc(-c2noc(CNS(=O)(=O)c3ccccc3)n2)cc1	CHX counter 42.5, Shiga toxin inh 38.5
Cc1cc(-c2nc3ccccc3[nH]2)ccc1N	Shiga toxin inh 144 (no result: NS1 function inh)
COc1ccc2c(c1)C(=NNc1ccc(C(=O)O)cc1)c1cc(OC)ccc1-2	none
CCOC(=O)N1CCN(CC(=O)c2ccc(O)c(C)c2O)CC1	CHX counter 31
CC(=O)Nc1cccc(C(=O)OCC(=O)NC(=O)c2ccccc2)c1	none (no result: CHX counter, NS1 function inh, Shiga toxin inh)
O=C(Nn1c(SCc2ccc(F)cc2)nc2ccsc2c1=O)c1ccccc1	CHX counter 27.6
O=C(NC(=S)N1CCCc2ccccc21)c1ccc(Cl)cc1	CHX counter 52.2, NS1 function inh inconclusive, Shiga toxin inh 73.3
O=C(NCC(=O)N1CCN(c2ccccc2)CC1)c1ccc(Br)o1	none
COc1cccc(N2CCN(Cc3ccsc3)CC2)c1	none
COc1ccc(CCNC(=O)c2nn(C)cc2Cl)cc1	CHX counter 26.9, Shiga toxin inh 75.8
CCOC(=O)c1ccc2[nH]c3c(c2c1)CCCC3C(=O)OCC (stereo not drawn)	none
Oc1cccc(/C=N/Nc2cc(N3CCOCC3)nc(N3CCOCC3)n2)c1	CHX counter 19
COc1ccccc1/C=C/C(=O)NCC(=O)N/N=C(/C)c1ccco1	none
COc1ccc(NC(=O)c2cc(Cl)ccc2Cl)c([N+](=O)[O-])c1	none
c1ccc(Cc2nc3ccccc3o2)cc1	none
Cc1ccc(Cn2nc(C)c(NC(=O)C3(C)CC3(Br)Br)c2C)cc1 (stereo not drawn)	none
CCOC(=O)c1cn(Cc2ccc(C)cc2)c2cc(F)ccc2c1=O	none
Brc1csc(/C=N/Nc2nc3ccccc3s2)c1	CHX counter 38, Shiga toxin inh 92
CCOc1ccc(N2C(=O)CC(N3CCc4ccccc43)C2=O)cc1 (stereo not drawn)	none
Cc1ccc(OC/C(=N\O)C(C)(C)C)c([N+](=O)[O-])c1	CHX counter 34, Shiga toxin inh 75 (no result: NS1 function inh)
Cc1ccccc1NC(=O)c1ccccc1O	CHX counter 24
O=C(COC(=O)C1CC1)NCc1ccccc1Cl	CHX counter 16, SARS PLP yeast inconclusive
Cc1nn(C)c(C)c1S(=O)(=O)Nc1ccc2c(c1)OCO2	none
O=C(NCC1CCCO1)c1ccc2c(c1)OCO2 (stereo not drawn)	none
Cc1cc(Br)ccc1NC(=O)CN(C)C(=O)CSCc1ccccc1	none (no result: CHX counter, NS1 function inh, Shiga toxin inh)
Cc1ccc(-n2ccc(=O)c(C(=O)Nc3ccc(S(=O)(=O)Nc4onc(C)c4C)cc3)n2)cc1	none (no result: SARS PLP yeast)
COc1ccccc1/C=C/C=C1\Oc2c(ccc(O)c2CN2CCN(CCO)CC2)C1=O	CHX counter 32, Shiga toxin inh active
O=C(c1nc2ccc([N+](=O)[O-])cc2[nH]c1=O)[C@@H](O)c1ccc2c(c1)OCO2	none (no result: CHX counter, SARS PLP yeast, Shiga toxin inh)
O=c1c2ccccc2ncn1-c1ccc(Cl)cc1	CHX counter 29, Shiga toxin inh 42!
C[N+]1(CCC(=O)c2ccco2)CC2CCC(CC2)C1 (stereo not drawn)	none (no result: CHX counter, SARS PLP yeast, Shiga toxin inh)
C=CCN(CC=C)C(=O)c1ccc(OC2CCN(S(=O)(=O)N(C)C)CC2)cc1	CHX counter 53, Shiga toxin inh 87
Cc1cc(N(C)Cc2ccccc2)nc2cc(O)ccc12	CHX counter 20, Shiga toxin inh 44
Cc1ccccc1C(=O)Nc1nnc(-c2ccco2)o1	CHX counter 33, Shiga toxin inh 57
COc1ccccc1OCCCC(=O)Nc1nnc(C2CCCO2)s1 (stereo not drawn)	none
O=c1c2cc(Cl)ccc2[nH]c(=S)n1Cc1cccs1	none
COc1ccc(OC)c(NC(=S)NC(=O)c2ccc(Br)o2)c1	SARS PLP yeast inconclusive
CC(C)c1cc(C(=O)N2CCN(C(c3ccccc3)c3ccccc3)CC2)no1	CHX counter 29, Shiga toxin inh 32
COc1cc(-c2noc(C)c2C#Cc2ccc(N)cc2)cc(OC)c1OC	CHX counter 14
COC(=O)c1c(NC(=O)COC(=O)c2ccc(O)cc2)sc2c1CCCCC2	none
CC(=O)OCCCN1C(=O)c2cccc3cc(Br)cc(c23)C1=O	none
CC(C)(C)C1=CC(O)(c2ccccc2)C=C(C(C)(C)C)C1=O	none
COc1cc(/C=N/NC(=S)Nc2cccc(S(=O)(=O)N(C)C)c2)ccc1O	CHX counter 30, Shiga toxin inh 49

From PubChem
